According to PubChem BioAssay (EPA / NIEHS):
Records with an inconclusive call do not appear. The source made the active and inactive calls. How the source made its calls, unless noted: active means hit-call score of the fitted dose curve at least 0.9, where 1 is the maximum; inactive means score below 0.9.

Assays:
[1] = target: Oxysterols receptor LXR-beta (Homo sapiens) (UniProt P55055); experiment: ATG_LXRb_TRANS: Attagene TRANS-FACTORIAL HepG2 Assay for human Liver X Receptor beta (LXRb) (AID 2282981; active means hit-call score of the fitted dose curve at least 0.9, where 1 is the maximum); conditions: HepG2 Attagene TRANS GAL4-LXRb reporter, mRNA
Sequence of Oxysterols receptor LXR-beta (Homo sapiens) (P55055 whole entry, looked up, the tested form may be a part): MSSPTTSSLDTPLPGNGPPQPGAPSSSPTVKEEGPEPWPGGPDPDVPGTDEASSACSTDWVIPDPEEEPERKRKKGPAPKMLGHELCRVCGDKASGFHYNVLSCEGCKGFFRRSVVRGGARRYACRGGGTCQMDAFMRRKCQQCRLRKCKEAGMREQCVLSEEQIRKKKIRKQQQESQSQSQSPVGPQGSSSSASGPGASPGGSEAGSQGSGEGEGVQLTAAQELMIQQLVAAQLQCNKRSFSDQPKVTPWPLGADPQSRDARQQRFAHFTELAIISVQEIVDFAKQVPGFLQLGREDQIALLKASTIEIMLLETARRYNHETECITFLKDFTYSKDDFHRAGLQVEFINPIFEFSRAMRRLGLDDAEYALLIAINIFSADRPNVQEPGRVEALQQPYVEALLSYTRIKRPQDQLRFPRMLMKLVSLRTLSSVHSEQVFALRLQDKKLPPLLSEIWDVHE
Summary of the method: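 Multiplexed reporter assay, HepG2, 24 h dosing. Fluorescence of labelled RT-PCR products after capillary electrophoresis gives transcript level; positive fitting direction relative to DMSO.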

[2] = target: Hepatocyte nuclear factor 4-alpha (Homo sapiens) (UniProt P41235); experiment: ATG_HNF4a_TRANS: Attagene TRANS-FACTORIAL HepG2 Assay for human Hepatocyte Nuclear Factor 4 alpha (HNF4a) (AID 2282982; active means hit-call score of the fitted dose curve at least 0.9, where 1 is the maximum); conditions: HepG2 HNF4a transactivation reporter, mRNA readout
Sequence of Hepatocyte nuclear factor 4-alpha (Homo sapiens) (P41235 whole entry, looked up, the tested form may be a part): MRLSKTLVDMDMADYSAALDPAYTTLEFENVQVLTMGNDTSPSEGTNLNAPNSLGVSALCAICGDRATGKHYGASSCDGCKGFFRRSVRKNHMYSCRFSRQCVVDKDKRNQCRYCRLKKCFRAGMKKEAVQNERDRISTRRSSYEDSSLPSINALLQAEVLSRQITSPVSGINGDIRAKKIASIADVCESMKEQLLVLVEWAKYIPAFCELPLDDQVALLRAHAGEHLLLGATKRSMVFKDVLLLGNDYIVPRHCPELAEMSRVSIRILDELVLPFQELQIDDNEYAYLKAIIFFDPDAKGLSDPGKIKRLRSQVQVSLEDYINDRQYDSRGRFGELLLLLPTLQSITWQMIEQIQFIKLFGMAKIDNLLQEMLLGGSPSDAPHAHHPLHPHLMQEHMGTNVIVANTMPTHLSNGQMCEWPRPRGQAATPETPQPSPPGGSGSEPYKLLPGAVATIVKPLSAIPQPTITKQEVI
Summary of the method: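 Endpoint reflects transcriptional activation of a GAL4-UAS reporter by an HNF4a-GAL4 chimera in transfected HepG2 cells, 24 h post-dosing. Fluorescence from RT-PCR products separated by capillary electrophoresis; DMSO baseline.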

[3] = ATG_M_06_TRANS: Attagene TRANS-FACTORIAL HepG2 Assay for M06 Transcription Factor (Internal Marker) (AID 2282983; active means hit-call score of the fitted dose curve at least 0.9, where 1 is the maximum); conditions: HepG2 Attagene TRANS M06 internal marker reporter
Summary of the method: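 Background-control reporter readout: after 24 h chemical exposure of transiently transfected HepG2 (GAL4-UAS reporter units), mRNA quantified by RT-PCR with fluorescent labeling and capillary electrophoresis. Gain-of-signal fitting against DMSO baseline.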

[4] = ATG_M_32_TRANS: Attagene TRANS-FACTORIAL HepG2 Assay for M32 Transcription Factor (Internal Marker) (AID 2282984; active means hit-call score of the fitted dose curve at least 0.9, where 1 is the maximum;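 further: transcript level of a background control reporter unit measured by RT-PCR and capillary electrophoresis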); conditions: HepG2 Attagene TRANS M32 internal marker reporter
Summary of the method: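 Internal-marker readout from a multiplexed transcription reporter panel. HepG2 cells were transfected with GAL4-UAS reporter units, treated 24 hours, and reporter transcript levels determined by fluorescence after RT-PCR and capillary separation.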

[5] = target: Nuclear receptor subfamily 4 group A member 2 (Homo sapiens) (UniProt P43354); experiment: ATG_NURR1_TRANS: Attagene TRANS-FACTORIAL HepG2 Assay for human Nuclear Receptor Related Protein 1 (NURR1) (AID 2282985; active means hit-call score of the fitted dose curve at least 0.9, where 1 is the maximum); conditions: HepG2 Attagene TRANS reporter, mRNA readout
Sequence of Nuclear receptor subfamily 4 group A member 2 (Homo sapiens) (P43354 whole entry, looked up): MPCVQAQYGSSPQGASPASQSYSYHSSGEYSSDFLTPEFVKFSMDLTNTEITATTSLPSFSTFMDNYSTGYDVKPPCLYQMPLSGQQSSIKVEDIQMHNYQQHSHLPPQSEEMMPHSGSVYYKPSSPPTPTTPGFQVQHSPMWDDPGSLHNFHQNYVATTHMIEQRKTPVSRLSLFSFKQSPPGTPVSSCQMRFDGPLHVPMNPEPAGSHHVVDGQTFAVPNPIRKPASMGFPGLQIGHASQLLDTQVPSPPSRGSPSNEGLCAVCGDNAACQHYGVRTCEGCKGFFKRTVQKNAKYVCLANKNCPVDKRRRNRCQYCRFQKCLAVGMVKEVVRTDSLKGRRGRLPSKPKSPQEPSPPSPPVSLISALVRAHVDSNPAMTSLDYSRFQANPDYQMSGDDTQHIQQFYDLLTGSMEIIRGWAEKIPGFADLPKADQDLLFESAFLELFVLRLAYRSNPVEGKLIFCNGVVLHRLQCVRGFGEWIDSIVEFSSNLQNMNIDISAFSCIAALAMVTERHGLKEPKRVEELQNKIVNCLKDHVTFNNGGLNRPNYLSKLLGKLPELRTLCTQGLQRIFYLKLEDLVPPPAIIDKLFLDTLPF
Summary of the method: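 Endpoint: reporter mRNA increase relative to DMSO. HepG2 cells transfected with reporter units, treated 24 h; RNA processed by RT-PCR, labelling, HpaI digestion and capillary electrophoresis.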

[6] = target: Nuclear respiratory factor 1 (Homo sapiens) (UniProt Q16656); experiment: ATG_NRF1_CIS: Attagene CIS-FACTORIAL HepG2 Assay for human Nuclear Respiratory Factor 1 (NRF1) Orphan Gene (AID 2282987); conditions: HepG2 NRF1 cis-element reporter, Attagene multiplex; actives raise or lower the signal
Sequence of Nuclear respiratory factor 1 (Homo sapiens) (Q16656 whole entry, looked up): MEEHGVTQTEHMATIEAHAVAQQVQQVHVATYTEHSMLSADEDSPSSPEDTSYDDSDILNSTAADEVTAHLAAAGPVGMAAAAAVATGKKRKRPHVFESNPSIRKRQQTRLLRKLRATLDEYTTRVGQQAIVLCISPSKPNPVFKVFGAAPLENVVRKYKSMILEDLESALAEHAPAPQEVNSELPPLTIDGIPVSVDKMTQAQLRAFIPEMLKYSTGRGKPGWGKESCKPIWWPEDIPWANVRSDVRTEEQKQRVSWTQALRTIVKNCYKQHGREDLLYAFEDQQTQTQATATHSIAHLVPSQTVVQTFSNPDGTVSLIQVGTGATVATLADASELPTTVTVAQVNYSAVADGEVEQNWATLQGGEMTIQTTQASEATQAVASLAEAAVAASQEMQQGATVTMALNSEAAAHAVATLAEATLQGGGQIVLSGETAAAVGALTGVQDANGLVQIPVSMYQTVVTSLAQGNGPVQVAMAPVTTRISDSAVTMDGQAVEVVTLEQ
Summary of the method: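 Endogenous NRF1-driven reporter transcription in transfected HepG2 cells after 24 h treatment. Readout: RT-PCR products, 6-FAM labelled and resolved by capillary electrophoresis; changes fitted both directions relative to DMSO.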

[7] = ATG_NFI_CIS: Attagene CIS-FACTORIAL HepG2 Assay for human Nuclear Factor I (NFI) (AID 2282989); conditions: HepG2 cis-regulatory reporter, NFI response element transcription; actives raise or lower the signal
Summary of the method: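 Transient MRTU transfection of HepG2 → 24 h chemical dosing → total RNA, oligo(dT) RT → PCR, 6-FAM primer extension, HpaI cut → capillary electrophoresis. Endpoint fitted bidirectionally relative to DMSO.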

[8] = target: Myc proto-oncogene protein (Homo sapiens) (UniProt P01106); experiment: ATG_Myc_CIS: Attagene CIS-FACTORIAL HepG2 Assay for human Myelocytomatosis (Myc) Proto-Oncogene Transcription Factor (AID 2282990); conditions: HepG2, Attagene cis-reporter transcription factor activity; actives raise or lower the signal
Sequence of Myc proto-oncogene protein (Homo sapiens) (P01106 whole entry, looked up, the tested form may be a part): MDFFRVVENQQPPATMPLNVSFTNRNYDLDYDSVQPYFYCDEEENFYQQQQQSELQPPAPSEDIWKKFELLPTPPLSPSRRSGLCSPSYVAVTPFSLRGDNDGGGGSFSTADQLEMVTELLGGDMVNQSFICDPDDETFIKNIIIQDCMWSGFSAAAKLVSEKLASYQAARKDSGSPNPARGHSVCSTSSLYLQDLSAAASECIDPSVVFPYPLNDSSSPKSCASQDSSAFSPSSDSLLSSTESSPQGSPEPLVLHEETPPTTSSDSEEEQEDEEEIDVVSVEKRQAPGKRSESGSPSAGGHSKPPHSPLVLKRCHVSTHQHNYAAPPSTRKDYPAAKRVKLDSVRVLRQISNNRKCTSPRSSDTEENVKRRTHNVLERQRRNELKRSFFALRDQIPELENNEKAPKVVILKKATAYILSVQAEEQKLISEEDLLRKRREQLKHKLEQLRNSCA
Summary of the method: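 Fluorescence intensity of reporter-specific cDNA fragments, separated by capillary electrophoresis, gives the signal. Transfected HepG2 cells carrying cis-promoter reporter constructs are incubated with compound for 24 h; DMSO serves as baseline.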

[9] = ATG_NF_kB_CIS: Attagene CIS-FACTORIAL HepG2 Assay for human Nuclear Factor Kappa B (NF-kB) (AID 2282991); conditions: HepG2 Attagene cis-factorial NF-kB reporter mRNA; actives raise or lower the signal
Summary of the method: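 Readout is reporter transcript level, gain or loss versus DMSO, measured 24 h post-dose via RT-PCR, fluorescent labelling and capillary electrophoresis. Human HepG2 liver cells carried transiently transfected CIS reporter constructs reflecting endogenous factors.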

[10] = ATG_NRF2_ARE_CIS: Attagene CIS-FACTORIAL HepG2 Assay for human Nuclear Factor Erythroid 2 Related Factor 2 (NFR2) response to Antioxidant Response Elements (ARE) (AID 2282992); conditions: HepG2 Attagene ARE/NRF2 reporter, transcription factor activity; actives raise or lower the signal
Summary of the method: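 Endogenous transcription factor activity read out as reporter transcript levels (RT-PCR plus capillary electrophoresis, fluorescence) in transiently transfected HepG2 cells. Measured at 24 h after dosing; gain or loss of signal fitted versus DMSO.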

[11] = ATG_Oct_MLP_CIS: Attagene CIS-FACTORIAL HepG2 Assay for human Octamer-Binding Transcription Factor (Oct) (AID 2282993); conditions: HepG2 Attagene cis-factorial Oct reporter, mRNA; actives raise or lower the signal
Summary of the method: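 Transient MRTU transfection of HepG2 → 24 h compound treatment → RNA isolation, reverse transcription, PCR → 6-FAM primer extension, HpaI digest → capillary electrophoresis. Activity fitted both directions against DMSO.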

[12] = target: Cellular tumor antigen p53 (Homo sapiens) (UniProt P04637); experiment: ATG_p53_CIS: Attagene CIS-FACTORIAL HepG2 Assay for human p53 Transcription Factor (AID 2282994); conditions: HepG2 p53 cis-element reporter, Attagene mRNA; actives raise or lower the signal
Sequence of Cellular tumor antigen p53 (Homo sapiens) (P04637 whole entry, looked up): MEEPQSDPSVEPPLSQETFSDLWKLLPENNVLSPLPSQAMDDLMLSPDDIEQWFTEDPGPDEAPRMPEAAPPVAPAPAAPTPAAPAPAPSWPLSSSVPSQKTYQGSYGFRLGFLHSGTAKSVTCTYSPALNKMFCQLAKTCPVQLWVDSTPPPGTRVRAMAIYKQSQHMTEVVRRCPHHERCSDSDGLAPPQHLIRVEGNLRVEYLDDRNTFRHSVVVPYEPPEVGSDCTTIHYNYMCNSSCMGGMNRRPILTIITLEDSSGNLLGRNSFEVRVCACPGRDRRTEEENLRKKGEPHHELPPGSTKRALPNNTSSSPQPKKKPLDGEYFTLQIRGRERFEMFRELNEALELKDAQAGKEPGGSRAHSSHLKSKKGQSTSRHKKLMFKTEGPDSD
Summary of the method: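 Endogenous p53 activity read in transiently transfected HepG2 from a cis-element-driven reporter transcript after 24 h exposure. RNA reverse-transcribed, PCR-amplified, fluorescently labelled and sized by capillary electrophoresis; gain or loss fitted against DMSO baseline.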

[13] = BSK_3C_TissueFactor: BioMAP Diversity Plus: 3C Assay for Tissue Factor Biomarker Activity (AID 2282997); conditions: BioMAP 3C HUVEC, tissue factor biomarker readout; actives raise or lower the signal
Summary of the method: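 Tissue factor on primary human umbilical vein endothelium was read by ELISA 24 h after dosing, gain or loss relative to DMSO. Cytotoxicity ran alongside via SRB (0.1%, TCA-fixed, 560 nm).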

[14] = BSK_3C_uPAR: BioMAP Diversity Plus: 3C Assay for Urokinase-type plasminogen activator receptor (uPAR) Biomarker Activity (AID 2282998); conditions: BioMAP 3C HUVEC, uPAR biomarker ELISA; actives raise or lower the signal
Summary of the method: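 ELISA readout of uPAR on human vascular endothelium (umbilical vein primary cells), taken 24 h after chemical dosing. Increases and decreases are both fitted relative to DMSO vehicle.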

[15] = BSK_3C_VCAM1: BioMAP Diversity Plus: 3C Assay for Vascular cell adhesion molecule 1 (VCAM1) Biomarker Activity (AID 2282999); conditions: BioMAP 3C HUVEC, VCAM1 ELISA, cytokine-stimulated; actives raise or lower the signal
Summary of the method: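 HUVEC primary cells, 24 h compound exposure; VCAM-1 by ELISA; gain/loss of signal fitted bidirectionally vs DMSO baseline.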

[16] = BSK_4H_Eotaxin3: BioMAP Diversity Plus: 4H Assay for Eotaxin 3 Biomarker Activity (AID 2283000); conditions: primary human endothelial cells (HUVEC); actives raise or lower the signal;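 on outcome: CCL26 protein level quantified by ELISA in parallel with SRB cytotoxicity check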
Summary of the method: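 Human umbilical vein endothelial cells (BSK_4H system) dosed with test chemical; Eotaxin-3 (CCL26) measured by ELISA 24 h after dosing. Bidirectional curve fitting relative to DMSO negative control as baseline.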

[17] = target: Oxysterols receptor LXR-alpha (Homo sapiens) (UniProt Q13133); experiment: ATG_LXRa_TRANS: Attagene TRANS-FACTORIAL HepG2 Assay for human Liver X Receptor alpha (LXRa) (AID 2282980; active means hit-call score of the fitted dose curve at least 0.9, where 1 is the maximum); conditions: HepG2 Attagene TRANS reporter, LXRa transactivation
Sequence of Oxysterols receptor LXR-alpha (Homo sapiens) (Q13133 whole entry, looked up, the tested form may be a part): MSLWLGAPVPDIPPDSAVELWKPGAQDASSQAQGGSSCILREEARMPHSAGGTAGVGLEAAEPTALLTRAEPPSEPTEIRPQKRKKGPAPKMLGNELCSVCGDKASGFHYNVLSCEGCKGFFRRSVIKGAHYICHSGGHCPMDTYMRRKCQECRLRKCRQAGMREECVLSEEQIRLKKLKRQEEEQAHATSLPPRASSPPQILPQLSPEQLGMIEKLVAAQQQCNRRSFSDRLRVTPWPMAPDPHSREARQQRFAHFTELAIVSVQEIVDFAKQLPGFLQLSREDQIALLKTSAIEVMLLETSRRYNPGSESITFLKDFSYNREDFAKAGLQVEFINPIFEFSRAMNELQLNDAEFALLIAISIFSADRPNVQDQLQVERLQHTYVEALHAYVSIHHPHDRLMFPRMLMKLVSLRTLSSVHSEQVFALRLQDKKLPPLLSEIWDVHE
Summary of the method: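 Chemical-induced reporter mRNA measured by RT-PCR with fluorescent labelling and capillary electrophoresis after 24 h dosing of transiently transfected HepG2 cells expressing exogenous NR-Gal4 chimeras; increases scored against DMSO baseline.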

[18] = target: human Peroxisome Proliferator-activated Receptor alpha (PPARa), PPARA (gene 5465) (UniProt Q07869); experiment: ATG_PPARa_TRANS: Attagene TRANS-FACTORIAL HepG2 Assay for human Peroxisome Proliferator-activated Receptor alpha (PPARa) (AID 2283001; active means hit-call score of the fitted dose curve at least 0.9, where 1 is the maximum)
Sequence of human Peroxisome Proliferator-activated Receptor alpha (PPARa), PPARA (gene 5465) (Q07869 whole entry, looked up): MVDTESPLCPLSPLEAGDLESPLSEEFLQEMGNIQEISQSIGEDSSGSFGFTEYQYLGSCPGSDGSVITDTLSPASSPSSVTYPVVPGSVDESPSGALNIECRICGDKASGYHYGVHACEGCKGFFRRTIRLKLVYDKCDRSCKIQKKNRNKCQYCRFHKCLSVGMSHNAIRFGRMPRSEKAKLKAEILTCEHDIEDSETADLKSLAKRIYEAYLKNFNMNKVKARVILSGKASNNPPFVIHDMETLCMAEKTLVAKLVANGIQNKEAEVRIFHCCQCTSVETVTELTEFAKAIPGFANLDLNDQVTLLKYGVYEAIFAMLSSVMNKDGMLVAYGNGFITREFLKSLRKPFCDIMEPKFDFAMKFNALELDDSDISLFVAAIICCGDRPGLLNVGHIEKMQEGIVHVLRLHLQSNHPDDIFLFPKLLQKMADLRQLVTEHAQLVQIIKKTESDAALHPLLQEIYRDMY
Summary of the method: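 HepG2, transient MRTU transfection, 24 h treatment. RT-PCR → FAM labelling → capillary electrophoresis. Fit vs DMSO, positive direction.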

[19] = target: Transcriptional activator Myb (Homo sapiens) (UniProt P10242); experiment: ATG_Myb_CIS: Attagene CIS-FACTORIAL HepG2 Assay for human Myeloblastosis (Myb) Proto-Oncogene Transcription Factor (AID 2282986); conditions: HepG2 Attagene CIS-FACTORIAL Myb reporter transcription; actives raise or lower the signal
Sequence of Transcriptional activator Myb (Homo sapiens) (P10242 whole entry, looked up): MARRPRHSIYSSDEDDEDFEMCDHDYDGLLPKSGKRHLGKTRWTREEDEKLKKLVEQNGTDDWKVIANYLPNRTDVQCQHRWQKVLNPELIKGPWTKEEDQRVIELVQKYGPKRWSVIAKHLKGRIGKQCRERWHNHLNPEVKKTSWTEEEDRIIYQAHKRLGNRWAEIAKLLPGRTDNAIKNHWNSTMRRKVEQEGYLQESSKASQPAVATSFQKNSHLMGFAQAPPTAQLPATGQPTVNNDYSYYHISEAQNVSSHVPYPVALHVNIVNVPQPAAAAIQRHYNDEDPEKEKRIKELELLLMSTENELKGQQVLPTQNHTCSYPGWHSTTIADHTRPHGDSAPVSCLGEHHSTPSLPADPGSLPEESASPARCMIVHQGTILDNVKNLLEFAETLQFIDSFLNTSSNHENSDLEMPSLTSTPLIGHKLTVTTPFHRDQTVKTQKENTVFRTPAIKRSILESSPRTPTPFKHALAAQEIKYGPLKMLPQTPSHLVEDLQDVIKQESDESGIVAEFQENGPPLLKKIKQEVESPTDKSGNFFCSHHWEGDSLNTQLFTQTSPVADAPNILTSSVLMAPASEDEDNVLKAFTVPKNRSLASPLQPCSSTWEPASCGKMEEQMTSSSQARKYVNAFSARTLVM
Summary of the method: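 Reporter mRNA is quantified by RT-PCR and capillary electrophoresis 24 h after dosing HepG2 cells transfected with cis-regulated reporter units, which track endogenous transcription factor activity. Gain and loss of signal are fitted versus DMSO baseline.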

[20] = target: human Peroxisome Proliferator-activated Receptor delta (PPARd), PPARD (gene 5467) (UniProt Q03181); experiment: ATG_PPARd_TRANS: Attagene TRANS-FACTORIAL HepG2 Assay for human Peroxisome Proliferator-activated Receptor delta (PPARd) (AID 2283002; active means hit-call score of the fitted dose curve at least 0.9, where 1 is the maximum)
Sequence of human Peroxisome Proliferator-activated Receptor delta (PPARd), PPARD (gene 5467) (Q03181 whole entry, looked up, the tested form may be a part): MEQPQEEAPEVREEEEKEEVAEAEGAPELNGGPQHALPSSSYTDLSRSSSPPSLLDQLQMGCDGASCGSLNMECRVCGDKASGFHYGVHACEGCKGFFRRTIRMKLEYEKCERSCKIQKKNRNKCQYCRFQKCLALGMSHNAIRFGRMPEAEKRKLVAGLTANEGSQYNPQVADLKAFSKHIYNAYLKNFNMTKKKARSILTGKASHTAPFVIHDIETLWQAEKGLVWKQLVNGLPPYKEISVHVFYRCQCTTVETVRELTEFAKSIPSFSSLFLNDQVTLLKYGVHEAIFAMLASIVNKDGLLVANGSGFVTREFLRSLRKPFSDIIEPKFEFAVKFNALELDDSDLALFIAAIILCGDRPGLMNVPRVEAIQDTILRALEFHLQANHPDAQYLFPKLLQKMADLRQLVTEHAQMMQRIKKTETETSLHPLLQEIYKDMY
Summary of the method: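 Fluorescence from capillary electrophoresis of labelled RT-PCR reporter fragments gives the signal; DMSO sets baseline. Cells: HepG2 transiently carrying GAL4-UAS reporter units plus chimeric nuclear receptor-Gal4 proteins, exposed to chemicals for 24 h.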

C=CC(=C)CCC=C(C)C
outcome [1]: inactive | outcome [2]: inactive | outcome [3]: inactive | outcome [4]: inactive | outcome [5]: inactive | outcome [6]: inactive | outcome [7]: inactive | outcome [8]: inactive | outcome [9]: inactive | outcome [10]: inactive | outcome [11]: inactive | outcome [12]: inactive | outcome [13]: inactive | outcome [14]: inactive | outcome [15]: inactive | outcome [16]: inactive

CCCCCCc1ccc(O)cc1O
outcome [17]: inactive | outcome [3]: inactive | outcome [5]: inactive | outcome [6]: inactive | outcome [7]: inactive | outcome [8]: inactive | AC50 [10]: 24.3 µM (active) | AC50 [11]: 50.9 µM (active) | outcome [12]: inactive | AC50 [13]: 33.8 µM (active) | AC50 [14]: 31.8 µM (active) | AC50 [15]: 34.3 µM (active) | AC50 [16]: 32.2 µM (active) | outcome [18]: inactive

CC(=O)c1ccc2c(c1)[C@H](NC(=O)c1ccc(F)cc1)[C@@H](O)C(C)(C)O2
outcome [1]: inactive | outcome [4]: inactive | outcome [19]: inactive | outcome [6]: inactive | outcome [7]: inactive | outcome [8]: inactive | outcome [10]: inactive | outcome [11]: inactive | outcome [12]: inactive | outcome [13]: inactive | outcome [14]: inactive | outcome [15]: inactive | outcome [16]: inactive | outcome [18]: inactive

CC(C)=CCC/C(C)=C\CO
outcome [1]: inactive | outcome [3]: inactive | outcome [4]: inactive | outcome [5]: inactive | outcome [19]: inactive | outcome [6]: inactive | outcome [7]: inactive | outcome [8]: inactive | AC50 [10]: 100 µM (active) | outcome [11]: inactive | outcome [12]: inactive | outcome [13]: inactive | outcome [14]: inactive | outcome [15]: inactive | outcome [16]: inactive | outcome [18]: inactive

On1ccccc1=S
outcome [2]: inactive | outcome [3]: inactive | outcome [4]: inactive | outcome [19]: inactive | outcome [6]: inactive | outcome [7]: inactive | outcome [8]: inactive | AC50 [9]: 10.2 µM (active) | AC50 [10]: 12.2 µM (active) | outcome [11]: inactive | outcome [12]: inactive | AC50 [13]: 18.6 µM (active) | AC50 [14]: 28.4 µM (active) | AC50 [15]: 24.7 µM (active) | AC50 [16]: 16.1 µM (active)

O=C(CCCCCCCCc1cccnc1)N1CCC(C=C(c2ccccc2)c2ccccc2)CC1
outcome [17]: inactive | outcome [3]: inactive | outcome [4]: inactive | outcome [5]: inactive | outcome [6]: inactive | outcome [7]: inactive | AC50 [8]: 8.5 µM (active) | outcome [9]: inactive | AC50 [10]: 4.68 µM (active) | AC50 [11]: 8.91 µM (active) | AC50 [12]: 19.3 µM (active) | AC50 [13]: 8.68 µM (active) | AC50 [14]: 7.01 µM (active) | AC50 [15]: 14.3 µM (active) | AC50 [16]: 9.64 µM (active) | outcome [20]: inactive

CCC(C)(C)C(=O)O[C@H]1C[C@@H](C)C=C2C=C[C@H](C)[C@H](CC[C@@H]3C[C@@H](O)CC(=O)O3)[C@H]21
outcome [17]: inactive | outcome [19]: inactive | outcome [6]: inactive | outcome [7]: inactive | outcome [8]: inactive | outcome [10]: inactive | outcome [11]: inactive | outcome [12]: inactive | AC50 [13]: 20 µM (active) | AC50 [14]: 16.9 µM (active) | AC50 [15]: 29.9 µM (active) | AC50 [16]: 34.5 µM (active) | outcome [18]: inactive | outcome [20]: inactive

CC[C@H]1CC[C@H](NCc2cc3c(cc2OC)[C@H]2C[C@H]2C(=O)N3C)[C@H](c2ccccc2)N1
outcome [1]: inactive | outcome [2]: inactive | outcome [3]: inactive | outcome [5]: inactive | outcome [6]: inactive | AC50 [7]: 46.5 µM (active) | outcome [8]: inactive | AC50 [9]: 45.2 µM (active) | outcome [10]: inactive | AC50 [11]: 64.3 µM (active) | AC50 [12]: 100 µM (active) | outcome [13]: inactive | outcome [14]: inactive | outcome [15]: inactive | outcome [16]: inactive | outcome [18]: inactive | outcome [20]: inactive
